Screening results as filed in PubChem.
CendR NRP1 mod: NRP-1/CendR interaction modulation; FAM-RPARPAR peptide binding to NRP-1, fluorescence polarization; O14786; inhibition, % at 25 µM; 0.85% of 360,000 active;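 active means inhibition or corrected inhibition above about 18%, plus a signal ratio from 0.5 to 1.5, limit read from the data, passing the limit was not always enough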
PKA-R2B activ: activators of human PKA-R2B complex. P22694+P31323. PKA-R2B holoenzyme dissociation, Cy5-IP20 fluorescence polarization; R2B truncated from residue 108, S112A mutant; 0% DMSO only, 100% 113 µM cGMP. activation, % at 11.4 µM. 0.079% of 340,000 active;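 active means activation above a cutoff set at the mean over all compounds plus 3 SD, cut at about 18% in these data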;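 further: higher means more holoenzyme dissociation and a rise in polarization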
ATG4B inh: blocks human ATG4B protease cleavage of LC3 substrate; Q9Y4P1; ATG4B cleavage of LC3-PLA2, NBD-HPC fluorescence, 1 h; inhibition, % at 8.33 µM; 0.51% of 340,000 active; in the data active means inhibition above about 40%
PKA-R1A activ: activators of PKA-R1A complex | activation, % at 11.4 µM | 0.083% of 340,000 active | PKA-R1A dissociation, Cy5-IP20 fluorescence polarization; scaled: DMSO 0%, 113 µM cGMP 100% | P00514+P68181;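 active means percent activation above the mean of all tested compounds plus 3 SD, cut at about 19% in these data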;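 further: higher means more PKAc released from R1A so a rise in polarization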
VLA-4 inh: inhibition in a human VLA-4 binding assay; P13612; VLA-4 expressing cells, ligand binding flow cytometry; AID 2557; 0.2% of 330,000 active; inhibition, % (about 7 µM as worked out from the volumes in the protocol); in the data active means inhibition above about 50%
Numbers without * were called inactive; . = no result shown. Shown are actives, neighbours in structure and some others; about 1.6% of the full set was active somewhere.

SMILES	CendR NRP1 mod	PKA-R2B activ	ATG4B inh	PKA-R1A activ	VLA-4 inh
COc1ccc(-c2cccc(C3CC=CC4C3C(=O)N(Cc3ccccc3)C4c3ccc4ccccc4c3)c2)cc1 (stereo not drawn)	28*	-14	0	-3	5
Cc1cc(NC(=O)COC(=O)C2CCN(S(=O)(=O)c3ccccc3)CC2)c([N+](=O)[O-])cc1C	23*	-3	0	-8	5
COc1ccc(OC)c(S(=O)(=O)N(C)CC(=O)Nc2ccc3c(c2)OCO3)c1	32*	-5	2	-2	9
CC(=O)N1CCN(C(=O)c2cc3ccccc3o2)CC1	10	-15	-11	8	3
COc1ccc(S(=O)(=O)Nc2cccc3c2O[C@H](CN(C)S(=O)(=O)c2cn(C)cn2)[C@@H](C)CN([C@H](C)CO)C3=O)cc1	26*	-3	-1	-5	17
CCOC(=O)c1c(NC(N)=O)sc(C)c1C	2	-6	0	2	9
CC(C)(C)OC(=O)N[C@H](C(=O)OC(C)(C)C)c1ccccc1	36*	-2	-4	10	20
O=C(NCc1ccccn1)c1ccc(NS(=O)(=O)c2ccccc2)cc1	22*	-5	-5	4	1
O=C(CCC(=O)N(CC(=O)NC1CCCCC1)Cc1ccccc1)Nc1ccccn1	-1	4	-7	-12	-4
Cc1nn(Cc2ccccc2)c2ncccc12	9	-2	6	-11	7
Cc1ccc(NC(=O)Nc2cc(Cl)ccc2C2COC(=O)C2=N)cc1 (stereo not drawn)	2	-2	3	-14	55*
CCCn1c(N)c(C(=O)CSc2nnc(C3CC3)n2C2CC2)c(=O)[nH]c1=O	4	-7	12	-3	-18
C=CC(=O)Nc1ccc(Nc2nc(NC3CCC(N(C)C)CC3)nc3c2ncn3C(C)C)cc1 (stereo not drawn)	27*	-4	-11	-6	-5
CC1(C(=O)NS(=O)(=O)C2CC2)CCN(C(=O)c2cccc(Cl)c2)C1 (stereo not drawn)	23	.	.	.	.
Cc1ccccc1-c1cc(C(=O)NCc2cccc(Br)c2)n(CC2CC(c3cccnc3)=NO2)n1 (stereo not drawn)	24*	-3	0	-11	4
O=[N+]([O-])c1ccc(Nc2ccccc2)c2nonc12	-78	2	2	7	-3
COc1ccc(OC)c(S(=O)(=O)N2CCN(c3ccccc3)CC2)c1	3	0	-4	-1	9
CC(C)CCN1CCC(n2nccc2NC(=O)c2ccc3c(c2)OCO3)CC1	35*	-4	0	-11	8
CC(C)Cc1ccc(C(C)C(=O)Nc2cccnc2)cc1 (stereo not drawn)	7	4	8	2	-1
Cc1ccc(S(=O)(=O)N(CCC(=O)NCc2ccccc2F)c2ccccc2)cc1	-3	-5	-5	1	-26
OCC1CCN(Cc2nc(Cc3ccccc3Cl)no2)CC1	-17	5	-4	3	10
Cc1ccc(C(=O)CCS(=O)(=O)c2ccc(Cl)cc2)cc1	20*	-8	2	-1	-6
CN1C(=O)CC2(C)C1=CCc1scnc12 (stereo not drawn)	19*	.	.	.	.
COC(=O)CCC(=O)Nc1ccc(S(=O)(=O)Nc2nc(C)cc(C)n2)cc1	-7	8	-2	-2	2
CC(=O)NC1=C(NC2CCS(=O)(=O)C2)C(=O)c2ccccc2C1=O (stereo not drawn)	2	5	-14	-10	8
O=C(NCc1cc(C(F)(F)F)cc(C(F)(F)F)c1)C1CC(c2ccccc2F)=NO1 (stereo not drawn)	28*	-9	1	-11	.
CCC(=O)NC(c1cc(Cl)c2cccnc2c1O)C1CC1 (stereo not drawn)	-1	-8	6	-20	14
COc1cc2nc(-c3cccs3)oc(=O)c2cc1OC	27*	10	-6	10	-11
Cc1c(Br)c([N+](=O)[O-])nn1CC(=O)NCc1cccs1	25*	0	7	-6	-8
